Source: PubChem (several laboratories)
The list is not random: actives were taken first. Their share in the collection is about 3.3%.
SUMO HTRF inh: blocks human SUMOylation mediated by UBC9. 290,000 compounds, 0.36% hits. AID 2006. HTRF SUMOylation assay, SAE1/SAE2 + UBC9, in vitro. inhibition, % at 35 µM; in the data active = inhibition above about 50%, passing the limit was not always enough
Target sequence (P63279 whole entry, looked up): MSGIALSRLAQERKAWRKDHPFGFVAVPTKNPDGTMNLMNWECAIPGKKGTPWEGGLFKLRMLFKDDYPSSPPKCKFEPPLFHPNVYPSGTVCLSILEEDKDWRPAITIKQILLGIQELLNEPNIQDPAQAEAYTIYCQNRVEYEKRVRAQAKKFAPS
UBC13 polyUb: inhibitors of human UBC13 polyubiquitin chain formation | P61088 | inhibition, % at 20 µM | TR-FRET | AID 485273 | 330,000 compounds, 0.47% hits; in the data active = inhibition above about 45%, passing the limit was not always enough
Target sequence (P61088 whole entry, looked up): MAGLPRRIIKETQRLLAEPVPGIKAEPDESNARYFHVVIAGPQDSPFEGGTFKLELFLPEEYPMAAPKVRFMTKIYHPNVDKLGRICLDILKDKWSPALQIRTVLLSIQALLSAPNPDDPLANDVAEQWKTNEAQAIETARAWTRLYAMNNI
sPLA2-III inh: Inhibits HGIII-sPLA2 liposome hydrolysis, primary screen; Q9NZ20; inhibition, % at 12.2 µM; QFRET BODIPY PC-A2 liposome hydrolysis, fluorescence; 370,000 compounds, 0.56% hits; AID 743126;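 active = inhibition above mean plus 3 SD of compounds lying within the high and low control bounds, cut at about 19% in these data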;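 note: 0% = median of test compound wells and 100% = no enzyme DMSO wells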
NR3A LBD binder: modulators (binders) of human NR3A ligand-binding domain; NR3A LBD differential scanning fluorimetry, Tm shift; 0% = protein alone, 100% = glycine-bound protein; Tm shift relative to glycine control, % at 25 µM; 340,000 compounds, 2.5% hits; AID 1259313;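 active = melting temperature shift of at least 10% of the positive control shift, at one fixed dose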
An asterisk follows results filed as active.

Screening COc1cccc(-c2c(C(=O)N/N=C/c3ccc(C)o3)nnn2-c2nonc2N)c1 returned SUMO HTRF inh 11.6, UBC13 polyUb -9.5, sPLA2-III inh -12.9 and NR3A LBD binder 3.0.
O=C(Nc1cccc(-c2csc(Nc3ccc(Cl)cc3)n2)c1)c1cc([N+](=O)[O-])cc(C(F)(F)F)c1 was read as SUMO HTRF inh -5.2, UBC13 polyUb -50.0, sPLA2-III inh 4.3 and NR3A LBD binder 20.1*.
For O=C(COc1ccc(/C=N/NC(=O)c2ccncc2)cc1)Nc1cccc([N+](=O)[O-])c1 the results were SUMO HTRF inh 6.5, UBC13 polyUb -4.2, sPLA2-III inh -1.0 and NR3A LBD binder 16.5*.
O=C(N/N=C/c1ccncc1)c1ccc(NC(=O)c2cccc(Cl)c2)cc1 was read as SUMO HTRF inh 38.4, UBC13 polyUb -5.0, sPLA2-III inh -14.4 and NR3A LBD binder 21.6*.
For Cc1ccccc1NC(=S)NCCc1c[nH]c2ccccc12 the results were SUMO HTRF inh -5.5, UBC13 polyUb 7.9, sPLA2-III inh 8.7 and NR3A LBD binder -10.0.
CC(N)c1csc(NC(=O)c2cc(C(C)(C)C)nn2Cc2ccccc2)n1 (configuration not stated) was read as sPLA2-III inh -2.3.
Screening COc1c(C(=O)NNC(=O)c2ccccc2)csc1Br returned SUMO HTRF inh 4.6, UBC13 polyUb 2.9, sPLA2-III inh -1.2 and NR3A LBD binder 12.5*.
Screening CC(=O)c1ccc(NC(=O)c2cccs2)cc1 returned SUMO HTRF inh 21.3, UBC13 polyUb 0.7, sPLA2-III inh 5.8 and NR3A LBD binder -20.6.
For Cc1cccc(COc2ccc(/C=N/NC(=O)c3nnn(-c4nonc4N)c3C)cc2)c1 the results were SUMO HTRF inh 11.9, UBC13 polyUb -4.5, sPLA2-III inh 7.3 and NR3A LBD binder 3.7.
Screening COC(=O)c1cc(-c2ccccc2OC)c(=O)n2c1CCC2 returned sPLA2-III inh -0.9.
`COc1ccc(-c2cc(C(=O)NCc3cccnc3)no2)cc1` gave SUMO HTRF inh 38.4, UBC13 polyUb -3.6, sPLA2-III inh 4.5 and NR3A LBD binder -1.1.
COc1cc(NS(=O)(=O)c2ccc(NC(=O)c3ccc(F)cc3)cc2)ncn1 was read as SUMO HTRF inh 1.4, UBC13 polyUb -5.2, sPLA2-III inh -10.0 and NR3A LBD binder 12.6*.
CCNC(=S)Nc1ccc(-c2nc3ccccc3[nH]2)cc1 was read as SUMO HTRF inh 18.2, UBC13 polyUb 12.3, sPLA2-III inh 0.4 and NR3A LBD binder 27.7*.
Screening O=C(NC1CCCCN(Cc2ccc(Cl)cc2)C1=O)c1ccccc1 (configuration not stated) returned sPLA2-III inh 3.4.
Screening Cc1ccc(OC(C)C(=O)Nc2ccc(C)c(S(=O)(=O)Nc3ccc(C)cc3C)c2)cc1 (configuration not stated) returned SUMO HTRF inh -11.0, UBC13 polyUb -0.6, sPLA2-III inh -33.1 and NR3A LBD binder 11.6*.
For Cc1cccc(Cn2cc(CN3CC(N(C)CCOC(=O)c4cc(C)cc(C)c4)CS3(=O)=O)nn2)c1 (configuration not stated) the results were sPLA2-III inh -14.6.
`CCC[C@H]1[C@@H](OC(=O)NCc2ccccc2)CC[C@@]23CCCN2C(=O)CCC[C@@H]13` gave sPLA2-III inh 0.6.
Screening O=C(c1cc(-c2ccc(Cl)cc2)nc2ccccc12)N1CCN(c2ncccn2)CC1 returned sPLA2-III inh 5.7.
Screening Cc1ccc(NC2CCCN(C(=O)CN3C(=O)CSC3=O)C2)cc1C (configuration not stated) returned SUMO HTRF inh 9.6, UBC13 polyUb -4.9, sPLA2-III inh -19.9 and NR3A LBD binder 11.1*.
For CCOC(=O)c1ccc(NC(=S)NCCC2=CCCCC2)cc1 the results were SUMO HTRF inh -25.3, UBC13 polyUb -2.9, sPLA2-III inh -28.9 and NR3A LBD binder 13.0*.
Oc1ccc(/C=N/N2CCCCC2)c(O)c1 was read as SUMO HTRF inh 6.3, UBC13 polyUb 2.7, sPLA2-III inh -4.4 and NR3A LBD binder 33.4*.
CSc1ccc(NC(=O)CSc2nc3[nH]c(=O)cc(O)c3s2)cc1 was read as UBC13 polyUb -33.3, sPLA2-III inh -15.3 and NR3A LBD binder 13.6*.
Screening Cc1ccccc1-c1nnc(SCc2ccc(F)cc2)o1 returned SUMO HTRF inh -9.6, UBC13 polyUb -1.9, sPLA2-III inh -5.2 and NR3A LBD binder 13.0*.
Screening CC1=CC(=O)c2c(O)ccc(O)c2C1=O returned SUMO HTRF inh 90.5*.
Screening COC1=C[C@H](C(=O)NCc2ccccn2)[C@@]2(C)Cc3ccccc3[C@H]2CC1=O returned sPLA2-III inh 6.0.
`CC(=O)Oc1cc(C)c(Cl)c2c(OC(C)=O)cc(C(C)=O)c(O)c12` gave sPLA2-III inh 14.5.
Screening O=C(/C=C/c1ccc(F)cc1)Nc1ccc(S(=O)(=O)N2CCOCC2)cc1 returned SUMO HTRF inh 1.3, UBC13 polyUb -3.3, sPLA2-III inh 3.8 and NR3A LBD binder 22.5*.
Screening O=C(O)C1=C(C(=O)Nc2cccc(C(F)(F)F)c2)CCCC1 returned SUMO HTRF inh -3.3, UBC13 polyUb -3.9, sPLA2-III inh -4.5 and NR3A LBD binder -2.8.
COc1ccc(-c2csc(NC(=S)NC(=O)c3cccs3)n2)cc1OC was read as SUMO HTRF inh 25.0, UBC13 polyUb -8.6, sPLA2-III inh -4.8 and NR3A LBD binder 10.1*.
`O=C(O)COc1ccc(NC(=O)c2ccc3c(c2)C(=O)N(Cc2ccccc2)C3=O)cc1` gave SUMO HTRF inh 4.0, UBC13 polyUb -10.1, sPLA2-III inh -15.0 and NR3A LBD binder 10.3*.
For Nc1ccc2nc3c(=O)n(C4CCCCC4)c(=O)[nH]c3nc2c1 the results were SUMO HTRF inh 61.4*, UBC13 polyUb -219.5, sPLA2-III inh -249.2 and NR3A LBD binder -1.0.
Screening COCCCNC(=O)C[C@H]1C[C@@]2(C(=O)OC)C(=C[C@H](C3CCCC3)O[C@@H]2C)N(Cc2cccc3ccccc23)C1=O returned sPLA2-III inh -19.0.
Screening C/C=C/C(=O)N1CCc2cc(S(=O)(=O)N(C)Cc3ccco3)ccc21 returned sPLA2-III inh 6.6.
For O=C(/C=C/c1ccccc1)N1CCN(c2ccc([N+](=O)[O-])c(N3CCOCC3)c2)CC1 the results were SUMO HTRF inh -16.5, UBC13 polyUb -29.6, sPLA2-III inh -3.2 and NR3A LBD binder 20.1*.
O=C1CSc2ccc(C(=O)N3CCCC(C(=O)N4CCCCC4)C3)cc2N1 (configuration not stated) was read as sPLA2-III inh -1.2.
Screening O=C(Cc1nnc(NC(=O)Nc2ccc(Cl)cc2)s1)NCc1ccccc1 returned SUMO HTRF inh 1.8, UBC13 polyUb -4.0, sPLA2-III inh -8.2 and NR3A LBD binder 16.0*.
`CC(C)NS(=O)(=O)c1ccc(NC(=S)NC(=O)c2cccc([N+](=O)[O-])c2)cc1` gave SUMO HTRF inh 1.0, UBC13 polyUb 4.2, sPLA2-III inh 12.2 and NR3A LBD binder 13.1*.
